Hits are enriched below; roughly 5.4% of the tested compounds scored in any of these assays.
A3G deaminase: inhibitors of human APOBEC3G DNA deaminase; Q9HC16; recombinant A3G, ssDNA deamination FAM/TAMRA fluorescence; actives 0.28% (n = 330,000); inhibition, % at 20 µM;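 active means inhibition of at least 40% at 20 µM, with no more than 30% in the related APOBEC3A deaminase screen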;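 further: plate controls were DMSO wells with A3G for no effect and wells lacking A3G enzyme for full effect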
ALR H2O2 inh: human ALR oxidase inhibition via reduced H2O2 | P55789 | purified ALR, DTT oxidation, H2O2 HRP-luminol luminescence | inhibition, % (test concentration not listed) | actives 3.8% (n = 290,000) | AID 485317;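 active means mean replicate inhibition above about 79%, with every replicate also reaching it, limit read from the data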
Target sequence (P55789 whole entry, looked up): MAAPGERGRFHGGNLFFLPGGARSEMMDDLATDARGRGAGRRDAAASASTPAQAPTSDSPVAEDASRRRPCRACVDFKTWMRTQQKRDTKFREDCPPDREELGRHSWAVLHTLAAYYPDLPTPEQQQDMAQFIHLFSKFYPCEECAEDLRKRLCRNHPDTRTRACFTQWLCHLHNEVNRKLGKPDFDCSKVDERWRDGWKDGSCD
A3A deaminase: inhibitors of human APOBEC3A DNA deaminase. inhibition, % at 20 µM. recombinant A3A, FAM/TAMRA ssDNA deamination fluorescence. actives 0.41% (n = 330,000). P31941;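 active means at least 40% inhibition at 20 µM here, with at most 30% in a related deaminase screen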;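 further: plate controls were A3A with DMSO for no effect and wells lacking A3A enzyme for full effect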
Target sequence (P31941 whole entry, looked up): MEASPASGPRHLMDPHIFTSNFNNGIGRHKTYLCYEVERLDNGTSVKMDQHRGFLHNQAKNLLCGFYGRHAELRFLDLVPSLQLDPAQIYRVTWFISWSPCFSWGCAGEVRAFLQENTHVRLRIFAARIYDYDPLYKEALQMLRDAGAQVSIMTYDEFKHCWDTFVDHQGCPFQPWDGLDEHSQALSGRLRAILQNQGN
aDG glyco up: alpha-DG glycosylation activation. AID 624168. actives 0.22% (n = 360,000). Pro5-aDG cells, alpha-DG glycosylation AlphaScreen (IIH6); 0% Pro5, 100% B10-LARGE cell signal. activation, % at 10 µM;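 active means activation of at least 8% versus controls, or a plate z-score of at least 8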;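 further: Pro5 are CHO cells carrying HIG-tagged alpha-DG that lacks glycosylation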
rCAG binder-1: molecules binding r(CAG) RNA repeats; inhibition, % at 3 µM; r(CAG) RNA repeat, TO-PRO-1 dye displacement fluorescence; actives 1.3% (n = 370,000);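 active means inhibition above the plate cutoff, the mean of all test compounds on that plate plus 3 SD, cut at about 35% in these data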;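 further: 0% = DMSO alone and 100% = 100 µM mitoxantrone as full dye displacement; higher means more dye released from RNA so lower well fluorescence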
PHOSPHO1 inh: inhibitors of human PHOSPHO1 phosphatase | recombinant PHOSPHO1, absorbance phosphatase assay | actives 1.1% (n = 290,000) | AID 1565 | inhibition, % at 13.3 µM; in the data active means inhibition above about 60%
Target sequence (Q8TCT1 whole entry, looked up): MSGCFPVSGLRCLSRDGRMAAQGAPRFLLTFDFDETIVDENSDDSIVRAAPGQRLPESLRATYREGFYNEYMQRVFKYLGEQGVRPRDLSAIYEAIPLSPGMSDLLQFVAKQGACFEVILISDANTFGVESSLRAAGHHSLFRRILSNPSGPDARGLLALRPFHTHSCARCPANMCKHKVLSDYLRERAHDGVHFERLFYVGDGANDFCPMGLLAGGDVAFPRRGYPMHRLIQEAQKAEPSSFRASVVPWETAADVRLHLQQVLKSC
rCAG binder conf: r(CAG) RNA repeat binding, confirmation; shares compounds with rCAG binder-1; TO-PRO-1 dye displacement fluorescence; inhibition, % at 3 µM; actives 70% (n = 4,300); AID 652065;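 active means inhibition above a per-plate cutoff, the mean inhibition of sample wells plus 3 SD, cut at about 35% in these data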;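 further: loss of TO-PRO-1 fluorescence as compound displaces dye from 1x1 AA loop RNA; 0% = DMSO only wells and 100% = 100 µM mitoxantrone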
dCAG dye counter: DNA CAG dye complex inhibition counter-screen; actives 94% (n = 4,300); d(CAG) DNA oligo TO-PRO-1 dye displacement, fluorescence; AID 652068; shares compounds with rCAG binder-1; inhibition, % at 3 µM;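 active means inhibition above its plate's cutoff, the mean test-well inhibition plus 3 SD, cut at about 4.8% in these data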;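 further: 0% = DNA dye mix with DMSO and 100% = 100 µM mitoxantrone; hits displace the dye from DNA and so lower well fluorescence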
DNA CAG DR: counter-screen for rCAG binders: inhibitors of DNA CAG TO-PRO-1 complex; shares compounds with rCAG binder-1; DNA CAG/GTC duplex TO-PRO-1 dye displacement fluorescence; IC50, µM; actives 20% (n = 250); AID 686960; in the data active means IC50 below about 10 µM
dCAG DNA bind: counter-screen for rCAG binders: DNA CAG TO-PRO-1 complex inhibitors, late stage; IC50, µM; d(CAG) DNA duplex TO-PRO-1 dye displacement, fluorescence; AID 720649; actives 80% (n = 30); shares compounds with rCAG binder-1
rCAG binder-2: molecules binding r(CAG) RNA repeats, late stage dose response; shares compounds with rCAG binder-1; r(CAG) RNA TO-PRO-1 dye displacement, fluorescence; IC50, µM; actives 100% (n = 30); AID 720651
The depositor's hits bear a star. Unless noted, how the calls were made is not given here.

Screening O=C(/C=C/c1cn(-c2ccccc2)nc1-c1ccccc1)Nc1ccc(C(=O)O)cc1 returned A3G deaminase -6.3, A3A deaminase 0.0, aDG glyco up -0.2, rCAG binder-1 44.2*, PHOSPHO1 inh -12.6, rCAG binder conf 72.9*, dCAG dye counter 34.2*, DNA CAG DR 7.72*, dCAG DNA bind inactive and rCAG binder-2 6.78*.
Cc1ccc(S(=O)(=O)NC(=O)C2(C)CCN2C(=O)Cc2ccc(-c3ccccc3)cc2)cc1 (configuration not stated) was read as aDG glyco up 0.4, rCAG binder-1 58.5*, rCAG binder conf 52.8* and dCAG dye counter 15.1*.
For CC1CN=C(N(Cc2ccccc2)C(=O)Nc2ccccc2)S1 (configuration not stated) the results were A3G deaminase 6.1, ALR H2O2 inh 1.1, A3A deaminase 4.1, aDG glyco up 0.0, rCAG binder-1 1.1 and PHOSPHO1 inh -6.4.
`COc1ccccc1C(=O)N1CCN(C(=O)[C@H]2O[C@@H](n3cnc(C(N)=O)n3)[C@H](O)[C@@H]2O)CC1` gave rCAG binder-1 -0.3.
For CCCCCCN1CCS(=O)(=O)N(Cc2ccccc2)C(C(=O)OC)C1 (configuration not stated) the results were rCAG binder-1 -3.0.
O=C(Cc1csc(NC(=O)Nc2cccc(Cl)c2)n1)NC1CCCC1 was read as A3G deaminase -9.0, ALR H2O2 inh -8.3, A3A deaminase 3.7, aDG glyco up -0.1, rCAG binder-1 43.9*, rCAG binder conf 17.7 and dCAG dye counter 14.3*.
`COC(=O)[C@]12C[C@H](CC(=O)NCc3ccc(C)o3)C(=O)N(Cc3ccco3)C1=C[C@H](COCc1ccccc1)O[C@@H]2C` gave rCAG binder-1 6.8.
Nc1[nH]c2ccccc2c1C(=O)NC1CC1 was read as rCAG binder-1 3.6.
Cc1ccccc1N1CCN(S(=O)(=O)c2nnc(NC(=O)c3ccco3)s2)CC1 was read as A3G deaminase -3.3, ALR H2O2 inh 14.0, A3A deaminase -2.3, aDG glyco up -0.3, rCAG binder-1 43.1*, PHOSPHO1 inh -12.1, rCAG binder conf 71.9*, dCAG dye counter 25.7* and DNA CAG DR inactive.
`COc1cccc(/C=N/Nc2snc(SC)c2C#N)c1O` gave A3G deaminase -7.9, ALR H2O2 inh 85.8*, A3A deaminase -4.7, aDG glyco up 0.9, rCAG binder-1 74.6*, PHOSPHO1 inh -8.2, rCAG binder conf 48.1* and dCAG dye counter 19.0*.
For Cc1ccc(-c2nn3c(C)nnc3s2)cc1NC(=O)c1ccc(-c2cccc(Cl)c2)o1 the results were A3G deaminase 9.1, A3A deaminase 4.5, aDG glyco up 0.3, rCAG binder-1 18.3 and PHOSPHO1 inh 12.8.
`COc1ccccc1NC(=O)C1Cc2ccccc2CN1C(=O)c1ccco1` (configuration not stated) gave A3G deaminase -10.2, A3A deaminase -1.3, aDG glyco up 0.1, rCAG binder-1 3.2 and PHOSPHO1 inh 35.9.
Cc1[nH]n(-c2ccccc2)c(=O)c1C1(C(F)(F)F)C(=O)N(c2ccccc2)C2=C1C(=O)CC(C)(C)C2 (configuration not stated) was read as A3G deaminase -6.2, ALR H2O2 inh 17.5, A3A deaminase 1.8, aDG glyco up -0.1, rCAG binder-1 35.9*, PHOSPHO1 inh 0.2, rCAG binder conf 22.2 and dCAG dye counter 7.3*.
Screening Cc1ccc(N(CC(=O)Nc2ccc(Br)c(C)c2)S(=O)(=O)c2c(C)[nH]c(=O)[nH]c2=O)cc1 returned A3G deaminase -3.3, ALR H2O2 inh -3.5, A3A deaminase -4.9, aDG glyco up -0.1, rCAG binder-1 46.7*, PHOSPHO1 inh 18.3, rCAG binder conf 67.1* and dCAG dye counter 22.6*.
`Cc1ccc(Nc2nc(CSc3nnnn3-c3ccccc3)cs2)cc1` gave A3G deaminase -1.6, ALR H2O2 inh 9.3, A3A deaminase 0.4, aDG glyco up 0.3, rCAG binder-1 2.1 and PHOSPHO1 inh -12.2.
For Cc1[nH]c2ccccc2c1/C=N/NC(=O)c1cccc(S(=O)(=O)Nc2ccccc2Cl)c1 the results were A3G deaminase -5.1, ALR H2O2 inh 0.5, A3A deaminase -0.8, aDG glyco up -0.3, rCAG binder-1 48.0*, PHOSPHO1 inh 4.1, rCAG binder conf 62.8* and dCAG dye counter 21.2*.
Screening Cc1ccc([N+](=O)[O-])cc1-c1ccc(/C=C(\C#N)c2[nH]nc(N)c2C#N)o1 returned aDG glyco up -0.5, rCAG binder-1 83.7*, PHOSPHO1 inh 5.6, rCAG binder conf 63.4* and dCAG dye counter 46.9*.
CC1(OC(=O)CCc2ccccc2)C(=O)C=C2C=C(c3ccc(C#N)cc3)N(Cc3ccco3)C=C2C1=O (configuration not stated) was read as A3G deaminase 1.4, ALR H2O2 inh -17.9, A3A deaminase 3.0, aDG glyco up 0.5, rCAG binder-1 37.1*, PHOSPHO1 inh 22.1, rCAG binder conf 24.4 and dCAG dye counter 15.7*.
Cc1cc(C)c2c(NC(=O)CCl)nn(C)c2n1 was read as A3G deaminase -1.7, ALR H2O2 inh 9.7, A3A deaminase 0.2, aDG glyco up 0.9, rCAG binder-1 1.2 and PHOSPHO1 inh 39.9.
For O=C1/C(=C/C=C/c2ccco2)SC(=S)N1NS(=O)(=O)c1ccccc1 the results were A3G deaminase 91.4, ALR H2O2 inh inconclusive, A3A deaminase 97.7, aDG glyco up 0.3, rCAG binder-1 89.3*, PHOSPHO1 inh -20.8, rCAG binder conf 87.3* and dCAG dye counter 61.4*.
`CCCCCCCC(=O)NNC(=O)Cc1ccccc1` gave A3G deaminase -4.8, ALR H2O2 inh -8.5, A3A deaminase -3.4, aDG glyco up -0.1 and PHOSPHO1 inh 22.4.
CN(c1ccccc1)S(=O)(=O)c1ccc(C(=O)Nc2nnc(-c3ccco3)o2)cc1 was read as A3G deaminase -4.5, ALR H2O2 inh inconclusive, A3A deaminase -2.3, aDG glyco up -0.4, rCAG binder-1 42.2*, PHOSPHO1 inh -15.4, rCAG binder conf 35.7* and dCAG dye counter 13.2*.

Screens from PubChem BioAssay.
